High-throughput results (PubChem BioAssay)
Rows were chosen to be rich in hits. Some 9.5% of all compounds tested hit in one or more screens of this group.
NS1 function inh – blocks influenza NS1 protein function. Potency, µM (highest dose often 46.1 µM). 270,000 compounds, 0.4% hits. AID 2326; further: actives are rising curves; nearly all actives have a fitted effect of over 50% in size
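Compounds were scored for reversing the slow growth caused by influenza A NS1 in S. cerevisiae, measured by optical density at 600 nm. Assay medium contained 2% galactose at pH 6.0; NS1-free yeast of the same strain were the positive control.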
Pf growth 48h – P. falciparum growth inhibition at 48 hours (one generation). AID 504832. 310,000 compounds, 5.9% hits. Potency, µM (top dose mostly 28.7 µM), most hits filed as inhibitors. P. falciparum luciferase growth in erythrocytes, 48 h; active means well fitted inhibition curve with a large enough effect; inconclusive means small, poorly fitted or top-dose-only effect, or another doubt; inactive means no such curve, though single readings can be large or run the other way
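Read-out is firefly luciferase luminescence from an integrated reporter in P. falciparum, so falling signal marks reduced parasite growth. Infected erythrocytes were at 2% hematocrit and 0.1% parasitemia (final) in Albumax-supplemented RPMI 1640.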
Pf growth 96h – P. falciparum growth inhibition at 96 hour, primary screen for plastid delayed-death inhibitors | AID 504834 | P. falciparum luciferase reporter growth, 96 h | 320,000 compounds, 6.9% hits | Potency, µM (titrated, usually from 28.7 µM), most hits filed as inhibitors; active means well fitted inhibition curve with a large enough effect; inconclusive means small, poorly fitted or top-dose-only effect, or another doubt; inactive means no such curve, though single readings can be large or run the other way
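Infected RBCs, 2% Hct / 0.05% parasitemia final; luciferase-reporter P. falciparum; cpd 96 h, 37 C, 5% CO2; luciferase detection reagent; luminescence.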
SARS PLpro yeast – inhibitors of SARS-CoV papain-like protease in yeast; S. cerevisiae expressing SARS-CoV PLpro, growth rescue; Potency, µM (doses to about 32.9 µM), hits mostly activators; 330,000 compounds, 0.19% hits; AID 485353; further: nearly all actives have a fitted effect of over 55% in size
RE007 growth inh – less growth of the S. pombe RE007 Vpr strain. 360,000 compounds, 0.21% hits. S. pombe RE007 Vpr strain, BacTiter-Glo ATP luminescence, 24 h. Potency, µM (series often up to 92.2 µM), most hits filed as inhibitors. AID 651644; active means well fitted falling curve with a large enough effect; inconclusive means small, poorly fitted or top-dose-only effect; inactive means no such curve, though single readings can be large or run the other way; further: nearly all actives have a fitted effect of over 50% in size
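Fission yeast RE007 carrying one integrated HIV-1 vpr copy, seeded at OD 0.01 in PMG+AL medium with 23 nL pinned compound. Grown 24 h at 30 degrees; viability read by BacTiter-Glo luminescence after 5 min.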
Large screens that a line does not name were inactive. Unless noted, the call rests on the fitted dose curve.

COc1ccccc1/C=N/Nc1cc(C)nc(N2CCOCC2)n1	Pf growth 48h inconclusive, Pf growth 96h inconclusive
O=C(COc1ccccc1O)N1CCN(C(=O)c2ccco2)CC1	none (no result: Pf growth 96h)
O=C(O)/C=C/c1ccc(S(=O)(=O)N2CCN(CCN3C(=O)C4C5C=CC(C5)C4C3=O)CC2)cc1 (stereo not drawn)	Pf growth 48h inconclusive, Pf growth 96h 1.9µM
CCCCc1cc(=O)oc2cc(C)cc(OC(C)C(=O)NCc3cccnc3)c12 (stereo not drawn)	Pf growth 48h inconclusive, Pf growth 96h 17µM
COc1ccc(CCNC(=O)COC(=O)c2cc(Cl)nc(Cl)c2)cc1	none (no result: NS1 function inh, Pf growth 48h, Pf growth 96h)
CC1(Cc2cc(Cl)ccc2C(F)(F)F)C(=O)Nc2ccc(-c3ccc(F)c(Cl)c3)cc21 (stereo not drawn)	none (no result: NS1 function inh, Pf growth 48h, Pf growth 96h, SARS PLpro yeast)
C[C@H]1CC[C@H]2C(=O)N3[C@H](c4ccccc4Br)[C@@H](C)CC[C@H]3C(=O)N2[C@@H]1c1ccccc1Br	Pf growth 48h inconclusive, Pf growth 96h 5.2µM (no result: RE007 growth inh)
Cn1nc(OCC(=O)O)cc1C(F)(F)F	none
O=C(Nc1nccs1)C1CC=CCC1 (stereo not drawn)	none
CCOC(=O)c1c(CSCc2ccccc2)oc2ccc(O)c(CN(C)C)c12	Pf growth 48h 5.9µM, Pf growth 96h 5.9µM
S=C(Cc1cccnc1)N1CCOCC1	none
O=C(c1ccccc1)N(C(=O)c1ccccc1)c1ncnc2c1C(c1ccccc1)c1c(ccc3ccccc13)O2 (stereo not drawn)	Pf growth 48h inconclusive (no result: NS1 function inh, RE007 growth inh)
CCCCCC(=O)N1CCN(c2ccc(C(C)=O)cc2F)CC1	Pf growth 96h 7.4µM
Cc1nn(Cc2ccccc2Cl)c2sc(C(=O)Nc3nccs3)cc12	Pf growth 48h inconclusive, Pf growth 96h inconclusive
CSCC[C@H](NC(=O)Cc1c(C)c2c(cc(C)c3c(C)coc32)oc1=O)C(=O)O	none
O=C1Cc2cc(NS(=O)(=O)c3ccc(Cl)cc3)cc3c2N1CCC3	none (no result: NS1 function inh)
Cc1ccc(N(CC(=O)N2CCOCC2)S(C)(=O)=O)cc1Cl	Pf growth 96h inconclusive
CCN1CCN(Cc2ccc(C(=O)Nc3ccc(C)c(NCc4cnc(NC(=O)OC)cn4)c3)cc2C(F)(F)F)CC1	Pf growth 48h inconclusive, Pf growth 96h 0.37µM, RE007 growth inh inconclusive
Cc1ccc2nc(-c3cccc(SC4CCCCC4)c3)c(NC3CCCCC3)n2c1	none (no result: NS1 function inh, Pf growth 48h, Pf growth 96h)
Cc1cc(C)nc(SCC(=O)N/N=C/c2cc(C)n(-c3ccccc3C)c2C)n1	Pf growth 48h 5.22µM, Pf growth 96h inconclusive
O=C1C(=Cc2ccccc2[N+](=O)[O-])Cc2ccccc21	RE007 growth inh 2.51µM (no result: NS1 function inh, Pf growth 48h, Pf growth 96h, SARS PLpro yeast)
COc1ccc(/C=C(/NC(=O)c2ccccc2OC)C(=O)Nc2ccc(C(=O)O)cc2)cc1	Pf growth 96h 9.28µM
C=CCC1(CC=C)CCCN1C(=O)Cn1nnnc1CN(C)C(C)C	Pf growth 96h inconclusive
CCOCCCNC(=O)c1ccc2c(c1)ncn2-c1cccc(C)c1	none
O=c1cc(O)c(Cl)c[nH]1	Pf growth 96h inconclusive (no result: NS1 function inh, SARS PLpro yeast, RE007 growth inh)
N#CN1C2CCC1CC(O)(c1ccccc1)C2 (stereo not drawn)	none (no result: NS1 function inh, Pf growth 48h, Pf growth 96h, SARS PLpro yeast)
O=C1/C(=C/c2ccc(N3CCOCC3)o2)SC(=Nc2ccccc2)N1CCc1c[nH]c2ccccc12	Pf growth 48h 9.28µM, Pf growth 96h 1.65µM
Cc1ccc(-n2c(C)cc(/C=N/NC(=O)CC3(C)OCCO3)c2C)c(C)c1	Pf growth 48h 9.28µM
NC(=NCCC[C@H](N)C(=O)O)NO	none (no result: Pf growth 48h, Pf growth 96h, SARS PLpro yeast, RE007 growth inh)
CCn1c(COc2cccc(C)c2C)nnc1SCC(=O)N1CCN(c2ccc(OC)cc2)CC1	Pf growth 48h inconclusive, Pf growth 96h 9.3µM
COc1ccc(NC(=O)c2cc(C3CCCCN3C(=O)c3cccs3)on2)c(C)c1 (stereo not drawn)	none (no result: NS1 function inh, Pf growth 48h, Pf growth 96h, SARS PLpro yeast)
CCC(=O)N(CCc1ccccc1)Cc1cc2ccc(OC)cc2[nH]c1=O	none
